Hit rate of the full screen: of about 59,000 compounds, about 6,200 (11%) were called active. Roughly 9% stayed inconclusive and do not appear here. This is one part of a sample in which actives are shown more often than they occur. Cut-off read from the data, not from the text of the source: active = max dye-equivalent concentration above about 10 nM; inconclusive = mostly about 1.1 nM to 9.6 nM; inactive = weaker than that.
Experiment: qHTS Assay for Spectroscopic Profiling in 4-MU Spectral Region
Conditions: compound autofluorescence, 340/450 nm, 4-MU equivalents; hits give high values
Procedure, shortened: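 Compounds in 100 mM Tris, pH 8.0, sat 15 min at room temperature before fluorescence was read at 340 nm excitation/450 nm emission; a per-plate six-point 4-MU standard curve converted signals to dye-equivalent concentration at each compound concentration.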

Structure (SMILES)	max dye-equivalent concentration
COc1ccc2[nH]cc(CCNc3nc(-c4cccc(NS(C)(=O)=O)c4)nc4ccccc34)c2c1	inactive
O=C(NC1CCCCC1)C1c2ccccc2C(=O)N1Cc1ccco1 (stereo unspecified)	inactive
CCOc1ccc(NC(=O)N2CCN(CC)CC2)cc1	inactive
O=CN1CCN(C2CC(=O)N(c3ccc4c(c3)OCO4)C2=O)CC1 (stereo unspecified)	inactive
CC(=O)C1=C(O)C(=O)N(c2ccc(S(N)(=O)=O)cc2)C1c1ccccc1F (stereo unspecified)	21 nM (active)
CCOc1nc(-c2ccc(OC)cc2)ccc1-c1noc(-c2cc(OC)c(OC)c(OC)c2)n1	57 nM (active)
Cc1nn(Cc2ccccc2)c(Cl)c1C(=O)OC1CCOC1=O (stereo unspecified)	inactive
CCCc1cc(=O)oc2c(C)c(O)c(CN3CCCCC3)cc12	7800 nM (active)
CCOC(=O)c1sc(NC(=O)c2cc(S(=O)(=O)N3CCOCC3)ccc2C)nc1C	inactive
c1ccc(CSc2nnc(-c3ccco3)n2Cc2ccccc2)cc1	inactive
CCc1ccc(CCC(=O)Nc2ccc(S(N)(=O)=O)cc2)o1	inactive
Cc1nc2cnc(N3CCN(C)CC3)nc2n(CCC#N)c1=O	inactive
COC(=O)c1cccc(NC(=O)CN2CCC(NC(=O)c3cc(OC)c(OC)c(OC)c3)CC2)c1	inactive
O=C(CN1CCN(c2nc(-c3ccccc3)cs2)CC1)NCc1ccc2c(c1)OCO2	inactive
CCCS(=O)(=O)N1CCN(C(=O)c2cccs2)CC1	inactive
CCC(=O)Nc1cccc(NC(=O)c2cccnc2)c1	inactive
O=C(CSc1nc2ccccc2o1)N1CCN(c2ccccc2)CC1	inactive
NC(=S)c1ccc(C(N)=S)o1	inactive
CNc1cc(-c2c(C)noc2C)ncn1	inactive

Structure (SMILES)	max dye-equivalent concentration
Cc1cc(NC(=O)c2cc(-c3cccs3)on2)nn1Cc1ccc(Cl)cc1	inactive
Cc1ccc2c(c1)c1ncnc(N3CCc4ccccc4C3)c1n2C	140 nM (active)
CC(=O)Nc1ccc(S(=O)(=O)NCCc2ccccc2)cc1	inactive
O=C(c1cccs1)N1CCN(C(=O)N2CCOCC2)CC1	inactive
CS(=O)(=O)N(CC(=O)N1CCN(c2cccc(Cl)c2)CC1)c1ccccc1	inactive
COC(=O)c1ccc(Oc2nc(NC(C)C)nc(SC)n2)cc1	inactive
O=S(=O)(NCc1ccc2c(c1)OCO2)c1cccc2nsnc12	inactive
CC(C)OC(=O)C(C#N)c1nc2ccccc2nc1N1CCN(Cc2ccccc2)CC1 (stereo unspecified)	inactive
O=C(CCS(=O)(=O)Cc1ccccc1F)NCCCN1CCCCC1	inactive
O=C(Oc1ccc2c(c1)CCC2)N1CCOCC1	inactive
O=S(=O)(/C=C/c1ccccc1)NCCc1ccccn1	inactive
COc1cccc(-c2nnc(N(C)C(=O)c3ccno3)s2)c1	34 nM (active)
Cc1cc(C)c(C#N)c(SCS(=O)c2ccc(C(C)(C)C)cc2)n1 (stereo unspecified)	inactive
CC(C)(C)C(=O)CCN1C(=O)C2(OCCO2)c2ccccc21	inactive
CC(C)NC(=O)N1CC[C@@]2(CCCN(C(=O)c3cccn3C)C2)C1	inactive
CCOc1ccc2[nH]c(=O)c(CN(Cc3nnnn3CCc3ccccc3)CC3CCCO3)cc2c1 (stereo unspecified)	76 nM (active)
Cc1cc(O)ccc1-c1cnc2ccccc2n1	inactive
COCCn1c(=O)c(-c2cc(F)cc(F)c2)nc2cnc(N3CCNCC3)nc21	350 nM (active)
O=C1N=C(N2CCOCC2)CS1	inactive

Structure (SMILES)	max dye-equivalent concentration
OCCCNCc1ccccn1	inactive
COc1ccc(Cc2nnc(NS(=O)(=O)Cc3ccccc3)s2)cc1	inactive
CC(C)CNS(=O)(=O)c1ccc(OCC(=O)Nc2ccc3c(c2)OCO3)c(Cl)c1	inactive
O=C(N1CCOCC1)N(Cc1ccccc1)c1ccccn1	inactive
COc1ccccc1-c1c(C)nn2c(C)c(C(C)=O)cnc12	inactive
Cn1nnnc1SCC(=O)N1CCN(C(c2ccccc2)c2ccccc2)CC1	inactive
Cc1cccn2c(=O)c3cc(C(=O)NCc4ccccn4)n(C)c3nc12	190 nM (active)
O=c1c2cc3c(=O)n(CC4CCCO4)c(=O)c3cc2c(=O)n1CC1CCCO1 (stereo unspecified)	inactive
Cc1cc(C)nc(SCc2nnc(SCC(=O)OC3CCCCC3)o2)n1	inactive
COc1cc(OC)cc(C(=O)NCCSCc2ccco2)c1	inactive
CCC(C(=O)NC1CCCC1)N(C(=O)c1snc(C(N)=O)c1N)c1ccc2c(c1)OCCO2 (stereo unspecified)	inactive
CCNCc1cc2cc(C)ccc2[nH]c1=O	49 nM (active)
COc1cc(C(=O)Nc2nccs2)cc(OC)c1OC	inactive
FC(F)(F)c1ccccc1-c1nc(-n2ccnc2)c2ccccc2n1	inactive
NCC(=O)[C@@H](O)[C@H](O)[C@H](O)CO	inactive
O=C(C1CCC(C(=O)N2CCCC2)CC1)N1CCCC1 (stereo unspecified)	inactive
COc1ccc(N2C(=O)CC(N3CCC(C(N)=O)CC3)C2=O)cc1 (stereo unspecified)	inactive
CCC(=O)Nc1ccc2c(c1)nc(CCN1CCN(C)CC1)n2C	inactive
